Test results: PubChem BioAssay AID1159580 (chemical genetic matrix, 2015)
Among all 5,500 compounds or so, about 2,000 (36%) were called active. Not shown: some 18% with an inconclusive outcome. Rule as the data show it: active = normalized growth mostly below about 0.91 (no sharp cut-off); inconclusive = no clear call, values can overlap the other calls; inactive = mostly above about 0.92. This is one part of the list.

Test: chemical genetic growth profiling, strain panel (AID 1159580);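 also: tested at 20 µM; growth read once vehicle control cultures reached saturation at 30 °C; 1 = growth at the plate median or of vehicle wells; lower values mean less growth of the strain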
Settings: S. cerevisiae deletion strains, growth OD

Measured: normalized growth

CN1CCN(CC/C=C2/c3ccccc3Sc3ccc(S(=O)(=O)N(C)C)cc32)CC1
inactive: locus YAL040C, strain CLN3, active compounds read low 0.997 | locus YCL061C, strain MRC1 (second series), active compounds read low 1 | locus YDR363W, strain ESC2, active compounds read low 0.983 | locus YER002W, strain NOP16, active compounds read low 1.03 | locus YGR229C, strain SMI1, active compounds read low 0.99 | locus YJR075W, strain HOC1, active compounds read low 0.993 | locus YMR307W, strain GAS1, active compounds read low 0.999 | locus YNL153C, strain GIM3, active compounds read low 1.02 | locus YNL175C, strain NOP13, active compounds read low 1.03 | locus YNL197C, strain WHI3, active compounds read low 1.02 | locus YNL224C, strain SQS1, active compounds read low 1.04 | locus YNL322C, strain KRE1, active compounds read low 0.967 | locus YOR083W, strain WHI5 (second series), active compounds read low 1.05 | locus YPL055C, strain LGE1, active compounds read low 0.989
